Results taken from PubChem BioAssay (NCATS).
Values joined by “and” are separate entries in the source; they are usually repeats but may differ in a detail not shown here. Identical values can stand only once. Inconclusive results are not listed. Active and inactive are the calls of the source. The call rests on the fitted dose curve; in most records, active means well fitted activation curve with a large enough effect in the signal ratio; inconclusive means small, poorly fitted or top-dose-only effect, or a change in a side signal; inactive means flat fitted curve, though single readings scatter; the % refers to the signal ratio.

Assay: qHTS assay for small molecule activators of the nuclear factor-kappa B (NF-kB) signaling pathway (AID 651749); further: series mostly up to about 77 µM; % of control where 0% means no effect
Conditions: NF-kB-bla ME-180 cells, beta-lactamase FRET ratio, 16 h; hits give high values
Source text: National Center for Advancing Translational Sciences [NCATS] NIH Chemical Genomics Center [NCGC] U.S. Environmental Protection Agency [EPA] National Institutes of Environmental Health Sciences [NIEHS] National Toxicology Program [NTP] Assay Overview: Transcription factors and their stimulated target gene expression play pivotal roles across many cellular processes including responses to environmental stimuli. Proper regulation of associated pathways is critical to maintain cell health and function. Constitutive activation of transcription factor pathways has been implicated in tumors as it may block cellular functions such as apoptosis and lead to invasion and metastasis. One important transcription factor that stimulates gene expression in response to cytokines, UV radiation, and other stimuli is nuclear factor-kappa B (NF-kB). To measure activation of the NF-kB pathway, the NF-kB-bla ME-180 cell line stably expressed beta-lactamase reporter gene under the regulation of a NF-kB response element was obtained from Invitrogen. This assay allows measurement of the NF-kB pathway activity induced by compounds in a ME-180 cell line. This system quantitates NF-kB activity using a FRET-based assay system where beta-lactamase expression disrupts FRET, allowing for fluorescent measurement of activity.
Assay Protocol Summary: For toxicology screening, 2,000 cells in 5 uL/well were dispensed into black, clear-bottom 1536-well plates using a Multidrop Combi (Thermo Scientific) dispenser. Following transfer of 23 nL compound or DMSO vehicle by a pin tool, the plates were incubated 16 hr at 37C and 5% CO2.

Question: Which activation does the source give for `O=C(O)Cc1cccc2ccccc12` here?
Answer: -0.417% (inactive) and -0.959% (inactive)

Question: Which activation does the source give for `CCCCC1C(=O)N(c2ccccc2)N(c2ccccc2)C1=O` here?
Answer: -1.5% (inactive) and -1.29% (inactive)

Question: For `CC(C)OC(=O)C(C)(C)Oc1ccc(C(=O)c2ccc(Cl)cc2)cc1`, which activation is on record?
Answer: -1.6% (inactive)

Question: With `O=c1cc(-c2ccccc2)oc2cc(O)cc(O)c12` as the compound, how does the activation read?
Answer: -2.47% (inactive)

Question: Which activation does the source give for `CCCNC(=O)NS(=O)(=O)c1ccc(Cl)cc1` here?
Answer: -1.46% (inactive) and -0.938% (inactive)

Question: For `CC(=O)c1ccc(S(=O)(=O)NC(=O)NC2CCCCC2)cc1`, which activation is on record?
Answer: -0.811% (inactive) and -1.71% (inactive)

Question: With `O=c1c(-c2ccc(O)cc2)coc2cc(O)ccc12` as the compound, how does the activation read?
Answer: -0.613% (inactive) and -0.223% (inactive)

Question: With `O=C(O)c1cc(O)c2c(c1)C(=O)c1cccc(O)c1C2=O` as the compound, how does the activation read?
Answer: 1% (inactive)

Question: Which activation does the source give for `CC(=O)O[C@]1(C(C)=O)CC[C@H]2[C@@H]3C=C(Cl)C4=CC(=O)[C@@H]5C[C@@H]5[C@]4(C)[C@H]3CC[C@@]21C` here?
Answer: -2.59% (inactive) and -0.559% (inactive)

Question: For `CN(C)CCC(c1ccccc1)c1ccccn1` (stereo not drawn), which activation is on record?
Answer: -0.458% (inactive)

Question: Which activation does the source give for `O=C(O)c1cc(-c2ccccc2)nc2ccccc12` here?
Answer: -3.75% (inactive)

Question: Which activation does the source give for `O=c1c(O)c(-c2ccc(O)cc2)oc2cc(O)cc(O)c12` here?
Answer: -2.22% (inactive) and -4.27% (inactive)

Question: For `CCn1cc(C(=O)O)c(=O)c2ccc(C)nc21`, which activation is on record?
Answer: -0.653% (inactive) and -1.68% (inactive)
